High-throughput results from PubChem BioAssay.
A selection: hits, their analogues and other compounds. The true share with any hit is near 1.4%.
hERG WT inh = qHTS for Inhibitors of KCHN2 3.1: Wildtype qHTS; Voltage-gated inwardly rectifying potassium channel KCNH2 (Homo sapiens), Q12809; U2OS, BacMam KCNH2, thallium flux FluxOr; active compounds read low; hit rate 0.37% among 340,000; activity change, % at 1.84 µM;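 active = maximum activity change below -70%; inconclusive = maximum activity change between -70% and -50%; inactive = maximum activity change above -50%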; also: % is scaled to controls: 0 for no effect and ±100 for the full control effect
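U2OS cells were transduced with wild-type KCNH2 virus (2.03 x 10^8 / mL) for 4 h at room temperature, then cultured overnight at 37 C. Thallium flux was read with FluxOr dye. Rate constants were normalized to DMSO controls.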
KCNH2 3.1 inh = qHTS for Inhibitors of KCHN2 3.1: Mutant qHTS | hit rate 0.95% among 340,000 | activity change, % (tested at about 1.8 µM) | AID 720553, 2013 | U2OS KCNH2 3.1, thallium flux FluxOr; active compounds read low;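 active = maximum activity change below -70%; inconclusive = maximum activity change from -70% to -50%; inactive = maximum activity change above -50%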;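 also: thallium influx rate constant from kinetic fluorescence after stimulation buffer; % is scaled to controls: 0 for no effect and ±100 for the full control effect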
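We transduce U2OS cells with the mutant 3.1 virus, culture them overnight, load FluxOr with Red40 quencher for 45 min, then add stimulation buffer and read kinetically for 2 min to derive a normalized rate constant.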
S-ASM inh = Inhibitors of Secretory Acid Sphingomyelinase (S-ASM): qHTS; hit rate 0.006% among 340,000; AID 504937, 2011; Potency, µM (doses to about 57.5 µM), for the others: at the top dose activity change, negative = inhibition, hits mostly inhibitors; placental ASM, HMU-PC fluorogenic substrate, 60 min; also: potency is read from the fitted curve at half-maximal effect
Target sequence (P17405 47-631 limits assumed): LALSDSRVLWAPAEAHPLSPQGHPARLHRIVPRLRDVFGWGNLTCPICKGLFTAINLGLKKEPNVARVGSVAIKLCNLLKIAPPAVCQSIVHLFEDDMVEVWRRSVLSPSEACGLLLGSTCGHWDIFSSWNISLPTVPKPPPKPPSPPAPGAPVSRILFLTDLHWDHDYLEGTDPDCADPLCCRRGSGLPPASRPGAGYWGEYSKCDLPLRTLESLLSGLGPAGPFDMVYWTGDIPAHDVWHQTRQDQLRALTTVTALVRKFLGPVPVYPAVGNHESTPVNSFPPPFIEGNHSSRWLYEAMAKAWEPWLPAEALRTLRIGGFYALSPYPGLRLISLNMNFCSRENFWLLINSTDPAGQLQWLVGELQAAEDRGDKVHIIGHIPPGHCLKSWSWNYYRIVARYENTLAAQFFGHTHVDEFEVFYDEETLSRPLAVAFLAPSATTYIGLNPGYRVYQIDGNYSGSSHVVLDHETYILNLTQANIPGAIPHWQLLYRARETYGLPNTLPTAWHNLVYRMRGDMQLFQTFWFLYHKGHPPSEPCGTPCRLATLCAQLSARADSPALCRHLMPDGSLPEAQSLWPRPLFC
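Fluorogenic HMU-PC substrate (9 uM final) is turned over by placental ASM in 60 min at 37 C after a 10 min compound preincubation. Reaction ended by alkaline stop (pH 10), with fluorescence read at 386/447 nm.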
Mm-Cpn inhibitor = Inhibitors of TCP-1 ring complex (TRiC) of Methanococcus maripaludis (MmCpn): qHTS. purified Mm-Cpn ATPase, ADP Transcreener TR-FRET. Potency, µM (top dose mostly 76.9 µM), inactives show at the top dose activity, negative = inhibition, hits mostly inhibitors. hit rate 0.031% among 330,000; also: potency is read from the fitted curve at half-maximal effect; % is scaled to controls: 0 for no effect and ±100 for the full control effect; nearly all actives have a fitted effect of over 80% in size
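25 nM Mm-CPN + cpd, 10 min 37°C; + 10 uM ATP, 30 min 37°C; buffer 30 mM Tris pH 7.4, 100 mM KCl, 5 mM MgCl2, 1 mM DTT; Transcreener ADP HTRF detection 30 min RT.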
uPA surface inh = qHTS for Inhibitors of Cell Surface uPA Generation; cell surface uPA generation assay, qHTS; Potency, µM (top dose mostly 38.3 µM), for the others: at the top dose activity change, negative = inhibition, most hits filed as inhibitors; hit rate 0.31% among 330,000; AID 540303, 2011; active = well fitted inhibition curve with a large enough effect; inconclusive = small, poorly fitted or top-dose-only effect; inactive = no such curve, though single readings can be large or run the other way; tested in mouse RAW 264.7 cells; also: potency is read from the fitted curve at half-maximal effect; % is scaled to controls: 0 for no effect and ±100 for the full control effect; nearly all actives have a fitted effect of over 55% in size
p53 reactivator = qHTS assay for re-activators of p53 using a Luc reporter | H1299 p53-A138V BP100-luciferase reporter, luminescence, 24 h | Potency, µM (series often up to 92.2 µM), for inactives: top-dose activity change, positive = activation, most hits filed as activators | hit rate 0.063% among 320,000 | AID 504706, 2011; also: potency is read from the fitted curve at half-maximal effect; % of control where 0% means no effect; nearly all actives have a fitted effect of over 45% in size
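H1299 (p53-null), stable ts p53-A138V + BP100-Luc; 1000 cells/well, Opti-MEM/10% FBS; cpd 4 pt, 1:5; 24 h, 37 deg C, 5% CO2; detection reagent 10 min RT; luminescence.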
* hit, by the source's call. Unless noted, calls follow the shape of the dose curve; as a rule, active = well fitted curve in the direction sought with a large enough effect; inconclusive = small, poorly fitted or top-dose-only effect, or another doubt; inactive = no such curve, though single readings can be large; an effect the other way counts as inactive or inconclusive.

For O=C(CCNS(=O)(=O)c1ccccc1F)NC1CCCCCC1 the results were hERG WT inh -6, KCNH2 3.1 inh 3, S-ASM inh -1%, Mm-Cpn inhibitor 1%, uPA surface inh 14% and p53 reactivator 6%.
Screening O=C(CSc1nnc2ccccn12)Nc1ccccc1[N+](=O)[O-] returned hERG WT inh -7 and KCNH2 3.1 inh -2.
`CC[C@]12c3[nH]c4ccc(Cl)cc4c3CCN1C(=O)[C@@H](CC(=O)NCCC1=CCCCC1)C[C@@H]2C(=O)N1CCN(C(=O)c2ccco2)CC1` gave hERG WT inh 3, KCNH2 3.1 inh -15, S-ASM inh -3%, Mm-Cpn inhibitor 0%, uPA surface inh inconclusive and p53 reactivator 5%.
Screening COc1ccc(COC(=O)C2CCN(S(=O)(=O)c3ccc(OC)c(OC)c3)CC2)cc1 returned hERG WT inh -8, KCNH2 3.1 inh -15, S-ASM inh -4%, Mm-Cpn inhibitor 0%, uPA surface inh -4% and p53 reactivator -3%.
Screening CC1CC(C)(C)CC2(C1)NC(=O)N(CC(=O)OCC(=O)Nc1cc(S(=O)(=O)N3CCCCC3)ccc1Cl)C2=O (stereo not given) returned hERG WT inh -4, KCNH2 3.1 inh 8, S-ASM inh -1% and uPA surface inh -3%.
Cc1ccc2nc(NC(=O)Cn3nc(C)c([N+](=O)[O-])c3C)sc2c1 was read as hERG WT inh -8, KCNH2 3.1 inh -94*, S-ASM inh -2%, Mm-Cpn inhibitor -4%, uPA surface inh -1% and p53 reactivator 6%.
Screening Cc1ccc(NS(=O)(=O)c2c(C(=O)N3CCCC3)c(C)n(C)c2C)cc1 returned hERG WT inh 4, KCNH2 3.1 inh 11, S-ASM inh 2%, Mm-Cpn inhibitor 1%, uPA surface inh 0% and p53 reactivator 1%.
`CCC(C)(C)C(=O)Nc1ncc(S(=O)(=O)c2ccc([N+](=O)[O-])cc2)s1` gave hERG WT inh 5, KCNH2 3.1 inh -17, S-ASM inh -2%, Mm-Cpn inhibitor 3%, uPA surface inh -3% and p53 reactivator inconclusive.
Screening CC1(C)Cc2c(cnn2-c2ccc(F)cc2)C(NC(=O)c2ccoc2)C1 (stereo not given) returned hERG WT inh inconclusive, KCNH2 3.1 inh -81*, S-ASM inh -3%, Mm-Cpn inhibitor 1%, uPA surface inh -2% and p53 reactivator 4%.
For COc1ccc(C2CC(c3ccc(Br)cc3)=NN2C(=O)CN2CCCC2)cc1 (stereo not given) the results were hERG WT inh 27, KCNH2 3.1 inh -83*, S-ASM inh 2%, Mm-Cpn inhibitor -12%, uPA surface inh 0% and p53 reactivator -6%.
Screening CCOc1cc(S(=O)(=O)N2CCN(S(=O)(=O)CC)CC2)c(OCC)cc1-n1cnnn1 returned hERG WT inh -2, KCNH2 3.1 inh -15, S-ASM inh 0%, Mm-Cpn inhibitor 1%, uPA surface inh 0% and p53 reactivator -3%.
For Cc1cc(C[n+]2ncsc2N)c2ncccc2c1 the results were hERG WT inh 0, KCNH2 3.1 inh -9, S-ASM inh -3%, Mm-Cpn inhibitor -5%, uPA surface inh 3% and p53 reactivator -3%.
For Cn1nc(-c2ccccc2)c(C(=O)Nc2ccc(C(F)(F)F)cc2)c1Cl the results were hERG WT inh -5, KCNH2 3.1 inh -73*, S-ASM inh -1%, Mm-Cpn inhibitor 1%, uPA surface inh 3% and p53 reactivator 1%.
Cc1cc(C)nc(NS(=O)(=O)c2ccc(NS(=O)(=O)c3ccccc3)cc2)n1 was read as hERG WT inh -4, KCNH2 3.1 inh 12, S-ASM inh -1%, Mm-Cpn inhibitor 1%, uPA surface inh 8% and p53 reactivator 5%.
CCC(=O)N1CCN(c2ccc(NC(=O)c3cc4ccccc4o3)cc2Cl)CC1 was read as hERG WT inh 20, KCNH2 3.1 inh -88*, S-ASM inh -10%, Mm-Cpn inhibitor -5%, uPA surface inh -14% and p53 reactivator -26%.
Cc1ccc(S(=O)(=O)Nc2ccccc2C(=O)Nc2nc(-c3ccc(F)cc3)cs2)cc1 was read as hERG WT inh -4, KCNH2 3.1 inh 14, S-ASM inh 163%, Mm-Cpn inhibitor -13%, uPA surface inh 13µM* and p53 reactivator 28%.
`Nc1ncnc2c1ncn2[C@@H]1O[C@H](CNC(=O)[C@@H](N)C2CCCCC2)[C@@H](O)[C@H]1O` gave hERG WT inh -6, KCNH2 3.1 inh 3, S-ASM inh 0%, Mm-Cpn inhibitor 1%, uPA surface inh 9% and p53 reactivator 2%.
`CCN1C(=O)[C@H]2[C@@H](c3ccc(Cl)cc3)N3C(=O)CN(CCOC)C(=O)[C@@]3(C)[C@H]2C1=O` gave hERG WT inh 0, KCNH2 3.1 inh 16, S-ASM inh -4%, Mm-Cpn inhibitor 2%, uPA surface inh 14% and p53 reactivator 4%.
For O=C(Cc1ccc(F)cc1)NCCc1ccccc1 the results were hERG WT inh -5, KCNH2 3.1 inh inconclusive, S-ASM inh 4%, Mm-Cpn inhibitor -2%, uPA surface inh -3% and p53 reactivator 4%.
For CC(/C=C/c1ccco1)=N\NC(=O)CNc1cccc(C)c1 the results were hERG WT inh -1, KCNH2 3.1 inh -80*, S-ASM inh -1%, Mm-Cpn inhibitor -2%, uPA surface inh inconclusive and p53 reactivator -1%.
For Nc1cc(N)c2c(c1)C(=O)c1ccccc1-2 the results were hERG WT inh -131*, KCNH2 3.1 inh -198*, S-ASM inh -6% and uPA surface inh 0%.
C[C@@H]1CN([C@H](C)CO)C(=O)CCCn2nncc2CO[C@@H]1CN(C)C(=O)Nc1ccnc(N2CCOCC2)c1 was read as hERG WT inh -9 and KCNH2 3.1 inh 15.
CCOc1ccc(NC(=O)CSc2nccn2C)cc1 was read as hERG WT inh -12, KCNH2 3.1 inh -3, S-ASM inh -1%, Mm-Cpn inhibitor 1%, uPA surface inh -3% and p53 reactivator 45µM*.
O=C(NCc1ccco1)/C(=C/c1ccccc1)NC(=O)c1ccco1 was read as hERG WT inh -92*, KCNH2 3.1 inh -2, S-ASM inh -2%, Mm-Cpn inhibitor 1%, uPA surface inh 2% and p53 reactivator -2%.
CC(c1ccccc1)N1CCN(C(=O)CCl)CC1 (stereo not given) was read as KCNH2 3.1 inh 0, S-ASM inh 6%, Mm-Cpn inhibitor -4%, uPA surface inh 8.9µM* and p53 reactivator -10%.
`c1ccc(CCCCN2C(Nc3ccccc3)=NC[C@@H]2Cc2ccccc2)cc1` gave hERG WT inh -36, KCNH2 3.1 inh -104*, S-ASM inh -5%, Mm-Cpn inhibitor 0%, uPA surface inh -30% and p53 reactivator 6%.
